Where a chain is given by its changes, count along the chain named.
Key:
Experiment in all cases: PBM; 200 nM protein, PBS
Conditions in all cases: dsDNA, one strand shown
[1] = biological target: ALX3 (Homo sapiens, UniProt O95076 139-225, N203Q)
[2] = biological target: ALX3 (Homo sapiens, UniProt O95076 139-225)
[3] = biological target: ALX3 (Homo sapiens, UniProt O95076 139-225, N203S)
[4] = biological target: HOXD13 (Homo sapiens, UniProt P35453 263-343, T313R)
[5] = biological target: HOXD13 (Homo sapiens, UniProt P35453 263-343)
HOXD13 (Homo sapiens, UniProt P35453 263-343), sequence (P35453 263-343): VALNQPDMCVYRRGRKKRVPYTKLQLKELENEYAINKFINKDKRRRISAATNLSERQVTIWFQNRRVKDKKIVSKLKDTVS

[6] = biological target: ALX3 (Homo sapiens, UniProt O95076 139-225, L168V)
ALX3 (Homo sapiens, UniProt O95076 139-225, L168V), sequence (O95076 139-225 L168V): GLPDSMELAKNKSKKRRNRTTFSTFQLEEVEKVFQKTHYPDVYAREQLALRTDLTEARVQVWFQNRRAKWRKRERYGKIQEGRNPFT

[7] = biological target: HOXA2 (Homo sapiens, UniProt O43364 129-215, R185K)
HOXA2, sequence (O43364 129-215 R185K): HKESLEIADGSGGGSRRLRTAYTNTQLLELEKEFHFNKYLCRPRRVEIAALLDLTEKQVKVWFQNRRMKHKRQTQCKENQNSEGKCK

[8] = biological target: HOXD13 (Homo sapiens, UniProt P35453 263-343, T313A)
HOXD13 (Homo sapiens, UniProt P35453 263-343, T313A), sequence (P35453 263-343 T313A): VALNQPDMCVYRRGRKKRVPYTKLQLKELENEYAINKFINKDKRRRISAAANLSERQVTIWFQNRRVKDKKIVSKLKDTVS

[9] = biological target: HOXC9 (Homo sapiens, UniProt P31274 178-260, R222W)
HOXC9, sequence (P31274 178-260 R222W): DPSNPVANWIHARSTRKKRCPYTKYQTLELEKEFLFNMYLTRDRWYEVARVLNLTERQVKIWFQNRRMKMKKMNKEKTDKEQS

[10] = biological target: T1, NKX2-6 (Homo sapiens, UniProt A6NCS4 118-204)
T1 sequence: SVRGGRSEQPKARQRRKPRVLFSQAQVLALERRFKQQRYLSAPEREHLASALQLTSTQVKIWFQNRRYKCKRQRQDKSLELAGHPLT

[11] = biological target: T2, NKX2-6 (Homo sapiens, UniProt A6NCS4 118-204, F151L)
T2 sequence: T1 sequence with F34L

[12] = biological target: ALX3 (Homo sapiens, UniProt O95076 139-225, L168Q)
ALX3 (Homo sapiens, UniProt O95076 139-225, L168Q), sequence (O95076 139-225 L168Q): as the sequence (O95076 139-225 L168V) above, with V30Q counted along it

[13] = biological target: HOXC10 (Homo sapiens, UniProt Q9NYD6 254-340, K271E)
HOXC10, sequence (Q9NYD6 254-340 K271E): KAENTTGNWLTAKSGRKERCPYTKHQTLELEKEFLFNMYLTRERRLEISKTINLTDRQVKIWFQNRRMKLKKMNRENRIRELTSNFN

[14] = biological target: VAX1 (Homo sapiens, UniProt Q5SQQ9 86-172)
VAX1 (Homo sapiens, UniProt Q5SQQ9 86-172), sequence (Q5SQQ9 86-172): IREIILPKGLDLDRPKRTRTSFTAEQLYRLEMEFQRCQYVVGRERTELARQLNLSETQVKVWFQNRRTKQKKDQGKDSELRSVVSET

[15] = biological target: VAX1 (Homo sapiens, UniProt Q5SQQ9 86-172, T142I)
VAX1 (Homo sapiens, UniProt Q5SQQ9 86-172, T142I), sequence (Q5SQQ9 86-172 T142I): as the sequence (Q5SQQ9 86-172) above, with T57I counted along it

[16] = biological target: VAX1 (Homo sapiens, UniProt Q5SQQ9 86-172, K157R)
VAX1 (Homo sapiens, UniProt Q5SQQ9 86-172, K157R), sequence (Q5SQQ9 86-172 K157R): as the sequence (Q5SQQ9 86-172) above, with K72R counted along it

ALX3 (Homo sapiens, UniProt O95076 139-225), sequence (O95076 139-225): as the sequence (O95076 139-225 L168V) above, with V30L counted along it
ALX3 (Homo sapiens, UniProt O95076 139-225, N203Q), sequence (O95076 139-225 N203Q): as the sequence (O95076 139-225 L168V) above, with V30L, N65Q counted along it
HOXD13 (Homo sapiens, UniProt P35453 263-343, T313R), sequence (P35453 263-343 T313R): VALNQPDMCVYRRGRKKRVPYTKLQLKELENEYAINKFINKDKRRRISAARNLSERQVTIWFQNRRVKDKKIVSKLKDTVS
ALX3 (Homo sapiens, UniProt O95076 139-225, N203S), sequence (O95076 139-225 N203S): as the sequence (O95076 139-225 L168V) above, with V30L, N65S counted along it

In the case of ATCACAGA, the binding signal [1] is reported as 8.15 upbm affinity estimate (log intensity, higher = more binding, comparable within an allelic series), the binding signal [2] is reported as 9.21 upbm affinity estimate (log intensity, higher = more binding, comparable within an allelic series) and the binding signal [3] is reported as 8.16 upbm affinity estimate (log intensity, higher = more binding, comparable within an allelic series).
AACTTCAT was tested, and the binding signal [4] was 10.1 upbm affinity estimate (log intensity, higher = more binding, comparable within an allelic series) and the binding signal [5] was 10.6 upbm affinity estimate (log intensity, higher = more binding, comparable within an allelic series).
In the case of ATTATTTA, the binding signal [1] is reported as 8.54 upbm affinity estimate (log intensity, higher = more binding, comparable within an allelic series) and the binding signal [3] is reported as 8.69 upbm affinity estimate (log intensity, higher = more binding, comparable within an allelic series).
ATATTCAA was tested, and the binding signal [1] was 8.33 upbm affinity estimate (log intensity, higher = more binding, comparable within an allelic series), the binding signal [2] was 9.13 upbm affinity estimate (log intensity, higher = more binding, comparable within an allelic series) and the binding signal [6] was 8.63 upbm affinity estimate (log intensity, higher = more binding, comparable within an allelic series).
For ATCGCTAA, the binding signal [1] was 8.25 upbm affinity estimate (log intensity, higher = more binding, comparable within an allelic series), the binding signal [2] was 9.67 upbm affinity estimate (log intensity, higher = more binding, comparable within an allelic series) and the binding signal [3] was 8.28 upbm affinity estimate (log intensity, higher = more binding, comparable within an allelic series).
With GAATATCA the binding signal [1] was 8.19 upbm affinity estimate (log intensity, higher = more binding, comparable within an allelic series), the binding signal [2] was 8.71 upbm affinity estimate (log intensity, higher = more binding, comparable within an allelic series) and the binding signal [3] was 8.23 upbm affinity estimate (log intensity, higher = more binding, comparable within an allelic series).
CTCGTTAA was tested, and the binding signal [4] was 10.7 upbm affinity estimate (log intensity, higher = more binding, comparable within an allelic series), the binding signal [7] was 13.1 upbm affinity estimate (log intensity, higher = more binding, comparable within an allelic series) and the binding signal [5] was 12.1 upbm affinity estimate (log intensity, higher = more binding, comparable within an allelic series). For the same sequence, the binding signal [8] was 12 upbm affinity estimate (log intensity, higher = more binding, comparable within an allelic series).
With AATATTAA the binding signal [1] was 8.6 upbm affinity estimate (log intensity, higher = more binding, comparable within an allelic series) and the binding signal [3] was 8.69 upbm affinity estimate (log intensity, higher = more binding, comparable within an allelic series).
For CCTATTAC, the binding signal [1] was 8.28 upbm affinity estimate (log intensity, higher = more binding, comparable within an allelic series), the binding signal [2] was 10.8 upbm affinity estimate (log intensity, higher = more binding, comparable within an allelic series) and the binding signal [3] was 8.28 upbm affinity estimate (log intensity, higher = more binding, comparable within an allelic series).
In the case of CTAACAAC, the binding signal [1] is reported as 8.26 upbm affinity estimate (log intensity, higher = more binding, comparable within an allelic series), the binding signal [2] is reported as 9.15 upbm affinity estimate (log intensity, higher = more binding, comparable within an allelic series) and the binding signal [3] is reported as 8.24 upbm affinity estimate (log intensity, higher = more binding, comparable within an allelic series).
GCATTAGA was tested, and the binding signal [1] was 8.11 upbm affinity estimate (log intensity, higher = more binding, comparable within an allelic series), the binding signal [2] was 9.95 upbm affinity estimate (log intensity, higher = more binding, comparable within an allelic series) and the binding signal [3] was 8.12 upbm affinity estimate (log intensity, higher = more binding, comparable within an allelic series).
TATAAACA was tested, and the binding signal [4] was 10.7 upbm affinity estimate (log intensity, higher = more binding, comparable within an allelic series).
ATAAATAA was tested, and the binding signal [1] was 8.6 upbm affinity estimate (log intensity, higher = more binding, comparable within an allelic series), the binding signal [9] was 11.1 upbm affinity estimate (log intensity, higher = more binding, comparable within an allelic series) and the binding signal [3] was 8.76 upbm affinity estimate (log intensity, higher = more binding, comparable within an allelic series).
In the case of GATACGAC, the binding signal [4] is reported as 9.91 upbm affinity estimate (log intensity, higher = more binding, comparable within an allelic series) and the binding signal [5] is reported as 10.3 upbm affinity estimate (log intensity, higher = more binding, comparable within an allelic series).
In the case of TTATAGAA, the binding signal [1] is reported as 8.31 upbm affinity estimate (log intensity, higher = more binding, comparable within an allelic series), the binding signal [2] is reported as 9.6 upbm affinity estimate (log intensity, higher = more binding, comparable within an allelic series) and the binding signal [3] is reported as 8.38 upbm affinity estimate (log intensity, higher = more binding, comparable within an allelic series).
With GCCTCCAC the binding signal [4] was 9.56 upbm affinity estimate (log intensity, higher = more binding, comparable within an allelic series), the binding signal [10] was 9.6 upbm affinity estimate (log intensity, higher = more binding, comparable within an allelic series) and the binding signal [5] was 9.59 upbm affinity estimate (log intensity, higher = more binding, comparable within an allelic series). The binding signal [8] was 9.61 upbm affinity estimate (log intensity, higher = more binding, comparable within an allelic series) and the binding signal [11] was 9.3 upbm affinity estimate (log intensity, higher = more binding, comparable within an allelic series).
For CCCGGCCA, the binding signal [4] was 9.5 upbm affinity estimate (log intensity, higher = more binding, comparable within an allelic series), the binding signal [10] was 9.65 upbm affinity estimate (log intensity, higher = more binding, comparable within an allelic series) and the binding signal [5] was 9.64 upbm affinity estimate (log intensity, higher = more binding, comparable within an allelic series). For the same sequence, the binding signal [8] was 9.63 upbm affinity estimate (log intensity, higher = more binding, comparable within an allelic series) and the binding signal [11] was 9.26 upbm affinity estimate (log intensity, higher = more binding, comparable within an allelic series).
For TATATTAA, the binding signal [4] was 10.7 upbm affinity estimate (log intensity, higher = more binding, comparable within an allelic series).
With TATTATAA the binding signal [1] was 8.66 upbm affinity estimate (log intensity, higher = more binding, comparable within an allelic series) and the binding signal [3] was 8.67 upbm affinity estimate (log intensity, higher = more binding, comparable within an allelic series).
With TCTATTAA the binding signal [4] was 10.7 upbm affinity estimate (log intensity, higher = more binding, comparable within an allelic series).
With CATTTATA the binding signal [4] was 10.7 upbm affinity estimate (log intensity, higher = more binding, comparable within an allelic series).
In the case of ATTTGACC, the binding signal [1] is reported as 8.13 upbm affinity estimate (log intensity, higher = more binding, comparable within an allelic series), the binding signal [2] is reported as 9.49 upbm affinity estimate (log intensity, higher = more binding, comparable within an allelic series) and the binding signal [3] is reported as 8.24 upbm affinity estimate (log intensity, higher = more binding, comparable within an allelic series).
In the case of AGGGGGGC, the binding signal [1] is reported as 7.49 upbm affinity estimate (log intensity, higher = more binding, comparable within an allelic series), the binding signal [2] is reported as 7.66 upbm affinity estimate (log intensity, higher = more binding, comparable within an allelic series) and the binding signal [12] is reported as 7.62 upbm affinity estimate (log intensity, higher = more binding, comparable within an allelic series). The binding signal [6] was 7.47 upbm affinity estimate (log intensity, higher = more binding, comparable within an allelic series) and the binding signal [3] was 7.44 upbm affinity estimate (log intensity, higher = more binding, comparable within an allelic series).
With AGTTAATA the binding signal [1] was 8.54 upbm affinity estimate (log intensity, higher = more binding, comparable within an allelic series) and the binding signal [3] was 8.65 upbm affinity estimate (log intensity, higher = more binding, comparable within an allelic series).
With TCACTAAA the binding signal [4] was 10.1 upbm affinity estimate (log intensity, higher = more binding, comparable within an allelic series) and the binding signal [5] was 10.6 upbm affinity estimate (log intensity, higher = more binding, comparable within an allelic series).
In the case of ATTAGTTA, the binding signal [1] is reported as 8.55 upbm affinity estimate (log intensity, higher = more binding, comparable within an allelic series) and the binding signal [3] is reported as 8.67 upbm affinity estimate (log intensity, higher = more binding, comparable within an allelic series).
In the case of TTAACTAA, the binding signal [1] is reported as 8.53 upbm affinity estimate (log intensity, higher = more binding, comparable within an allelic series) and the binding signal [3] is reported as 8.65 upbm affinity estimate (log intensity, higher = more binding, comparable within an allelic series).
With ATATTTAA the binding signal [1] was 8.67 upbm affinity estimate (log intensity, higher = more binding, comparable within an allelic series) and the binding signal [3] was 8.84 upbm affinity estimate (log intensity, higher = more binding, comparable within an allelic series).
TCCATAAA was tested, and the binding signal [13] was 11.4 upbm affinity estimate (log intensity, higher = more binding, comparable within an allelic series).
For CCCTGACC, the binding signal [14] was 7.22 upbm affinity estimate (log intensity, higher = more binding, comparable within an allelic series), the binding signal [15] was 7.35 upbm affinity estimate (log intensity, higher = more binding, comparable within an allelic series) and the binding signal [16] was 7.27 upbm affinity estimate (log intensity, higher = more binding, comparable within an allelic series).

Reference: publication PMC11006913
